Four substances from PMC4151992 can be followed below.

Common to all, as to experiment: cross-link between two proteins
Assay [1] addresses Small ribosomal subunit protein eS1A (UniProt P33442).
For assay [2], the target named is Small ribosomal subunit protein eS4A (UniProt P0CX35).
Assay [3] concerns the target Small ribosomal subunit protein eS6A (UniProt P0CX37).
In assay [4] the target is Small ribosomal subunit protein eS7A (UniProt P26786).
Small ribosomal subunit protein eS7A, sequence (P26786 whole entry): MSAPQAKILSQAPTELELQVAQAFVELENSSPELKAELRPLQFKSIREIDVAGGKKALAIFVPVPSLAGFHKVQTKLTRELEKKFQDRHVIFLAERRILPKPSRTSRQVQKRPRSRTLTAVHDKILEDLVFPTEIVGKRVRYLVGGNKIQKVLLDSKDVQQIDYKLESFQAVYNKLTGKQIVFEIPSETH

Small ribosomal subunit protein eS4A, sequence (P0CX35 whole entry): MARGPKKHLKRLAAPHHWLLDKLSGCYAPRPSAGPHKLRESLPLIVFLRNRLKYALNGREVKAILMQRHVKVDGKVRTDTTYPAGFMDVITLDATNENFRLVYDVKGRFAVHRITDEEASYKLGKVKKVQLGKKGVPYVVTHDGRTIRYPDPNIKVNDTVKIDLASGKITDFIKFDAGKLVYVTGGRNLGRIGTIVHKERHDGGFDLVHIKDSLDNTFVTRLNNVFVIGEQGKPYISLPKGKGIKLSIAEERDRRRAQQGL
Small ribosomal subunit protein eS6A, sequence (P0CX37 whole entry): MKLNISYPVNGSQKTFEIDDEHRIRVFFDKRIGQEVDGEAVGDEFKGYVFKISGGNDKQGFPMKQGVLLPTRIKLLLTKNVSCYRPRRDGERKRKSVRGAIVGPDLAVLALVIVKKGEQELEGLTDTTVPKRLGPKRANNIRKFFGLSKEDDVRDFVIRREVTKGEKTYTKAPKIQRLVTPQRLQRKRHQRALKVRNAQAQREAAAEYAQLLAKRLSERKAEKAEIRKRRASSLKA
Small ribosomal subunit protein uS8A, P0C0W1, sequence (P0C0W1 whole entry): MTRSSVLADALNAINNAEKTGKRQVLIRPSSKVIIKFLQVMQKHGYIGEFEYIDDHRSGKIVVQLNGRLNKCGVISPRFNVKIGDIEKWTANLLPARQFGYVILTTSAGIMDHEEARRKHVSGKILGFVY
Small ribosomal subunit protein eS1A, sequence (P33442 whole entry): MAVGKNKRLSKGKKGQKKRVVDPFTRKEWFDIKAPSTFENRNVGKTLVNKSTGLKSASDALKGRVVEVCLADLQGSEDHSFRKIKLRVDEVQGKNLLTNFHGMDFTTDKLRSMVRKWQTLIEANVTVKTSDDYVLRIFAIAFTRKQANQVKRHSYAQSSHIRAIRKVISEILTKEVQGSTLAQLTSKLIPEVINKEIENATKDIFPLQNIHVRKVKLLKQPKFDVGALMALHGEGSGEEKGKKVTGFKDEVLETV

For “Small ribosomal subunit protein uS11A, P06367”, the “listed as a hit” value in assay [1] was “yes”. On to “Small ribosomal subunit protein eS24A, P0CX31”, for which the “listed as a hit” value in assay [2] is “yes”. Consider “Small ribosomal subunit protein eS4A, P0CX35”, for which the “listed as a hit” value in assay [3] is given as “yes”. For the substance “Small ribosomal subunit protein uS8A, P0C0W1”, the “listed as a hit” value in assay [4] was “yes”.
